Screening data from PubChem.
VACV mCherry inh: qHTS for Stage-Specific Inhibitors of Vaccinia Orthopoxvirus: mCherry Reporter Primary qHTS; Vaccinia virus mCherry reporter infection, fluorescence; Potency, µM (doses to about 36.5 µM), for the others: top-dose activity change, negative = inhibition, actives largely listed as inhibitors; 310,000 compounds, 0.63% hits; AID 720579, 2013; calls by dose curve; tested in A549 cells; also: potency is read from the fitted curve at half-maximal effect; nearly all actives have a fitted effect of over 35% in size
HCV inh: qHTS Assay for Inhibitors of Hepatitis C Virus (HCV); 340,000 compounds, 3.4% hits; Huh7.5.1 HCVcc-Cre infection, luciferase reporter, 44 h; Potency, µM (series often up to 41.8 µM), for inactives: at the highest dose activity change, negative = inhibition, actives largely listed as inhibitors; also: potency is read from the fitted curve at half-maximal effect
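Infectious HCVcc-Cre (~0.5 moi) was added to cells just after compound, with cells seeded 4 h earlier at 1,000 per well. Luciferase activity after 44 h culture reported infection; substrate was incubated 15 min at room temperature before reading.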
FMDV antiviral: High Throughput Screening for Foot and Mouth Disease Virus Antivirals | FMDV antiviral cell-based qHTS | Potency, µM (series often up to 57.9 µM), inactives show at the top dose activity change, negative = inhibition, usual class: inhibitors | 410,000 compounds, 1.2% hits | AID 1159524, 2015; calls by dose curve; tested in HEK293T cells; also: read-out not given here; potency is read from the fitted curve at half-maximal effect; nearly all actives have a fitted effect of over 45% in size
Vaccinia Venus: qHTS for Stage-Specific Inhibitors of Vaccinia Orthopoxvirus: Venus Reporter Primary qHTS. 330,000 compounds, 0.46% hits. Potency, µM (top dose mostly 36.5 µM), for inactives: at the highest dose activity change, negative = inhibition, most hits filed as inhibitors. Vaccinia virus Venus reporter expression, fluorescence. AID 720580, 2013; calls by dose curve; tested in A549 cells; also: potency is read from the fitted curve at half-maximal effect; nearly all actives have a fitted effect of over 30% in size
Sm TGR block: qHTS Assay for the Inhibitors of Schistosoma Mansoni Peroxiredoxins; Potency, µM (series often up to 114 µM), without a hit: top-dose activity change, negative = inhibition, hits mostly inhibitors; purified TGR, DTNB reduction, TNB absorbance 405 nm; Schistosoma mansoni thioredoxin glutathione reductase (TGR), Q962Y6; AID 485364, 2010; 360,000 compounds, 3% hits; also: potency is read from the fitted curve at half-maximal effect; nearly all actives have a fitted effect of over 60% in size
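TGR 20 nM + NADPH 100 uM (dispensed conc.), cpd preinc 15 min RT; start with NADPH (500 uM addition) then DTNB (15 mM addition). Kinetic TNB absorbance, 405 nm filter. Four-parameter Hill fit across titration.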
HCMV inh: qHTS Assay for inhibitors of the human cytomegalovirus (HCMV); HFF cells, HCMV-luciferase reporter, 72 h; hits give low values; activity change, negative = inhibition, % at 57.5 µM; 410,000 compounds, 4.5% hits; in the data active = activity change below about -60%; inconclusive = no clear call, values can overlap the other calls; inactive = above about -39%
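Luciferase read-out from HCMV-luciferase-infected HFFs (MOI 1 PFU/cell) 72 h post infection at 37C; compounds added after 16 h cell attachment; activity normalized between buffer-only basal and Salinomycin (10uM) inhibitor controls.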
The depositor's hits bear a star; i = inactive; ? = inconclusive; . = no result shown; [ ] = another dose, or the depositor's remark. The list is not random: actives were taken first. Their share in the collection is about 9.3%. Unless noted, calls follow the shape of the dose curve; as a rule, active = well fitted curve in the direction sought with a large enough effect; inconclusive = small, poorly fitted or top-dose-only effect, or another doubt; inactive = no such curve, though single readings can be large; an effect the other way counts as inactive or inconclusive. % is scaled to controls: 0 for no effect and ±100 for the full control effect.

SMILES	VACV mCherry inh	HCV inh	FMDV antiviral	Vaccinia Venus	Sm TGR block	HCMV inh
CCN1CCN(CCNC(=O)c2ccc(/C=C3/Sc4ccccc4N(Cc4cccc(Cl)c4)C3=O)cc2)CC1	-21.9%	11.2µM*	-27.0%	?	5.9%	-103.3*
O=C(/C=C/c1ccc(Cl)cc1)c1ccc([N+](=O)[O-])o1	8.91µM*	-4.1%[8.37 µM]	?	10µM*	?	-77.6*
CCCCn1c(N)c(N(CCC(C)C)C(=O)c2cc(-c3ccco3)nc3ccccc23)c(=O)[nH]c1=O	-14.4%	25.7%	-0.5%	-28.0%	-13.9%	-39.3
CCCn1c(N)c(C(=O)CSc2nnc(C3CC3)n2Cc2ccccc2)c(=O)[nH]c1=O	.	20.2%	-29.9%	-8.2%	0.0%	-16.1
CCN(CC)C(=O)CSc1nc(-c2ccccc2)cc(-c2ccc(OC)cc2)c1C#N	-8.5%	.	2.5%	-5.1%	-0.5%	-64.7*
COc1ccc(C(NC(=O)/C=C\c2ccco2)c2ccc(OC)c(OC)c2)cc1 (stereo unspecified)	.	-8.2%	-10.8%	.	12.6µM*	-15.2
O=C(Nc1ccc2c(c1)CCC2)Nc1ccccc1Cl	-11.9%	?	23.3%	-11.9%	-2.1%	146.1
CCOC(=O)c1ccc(NC(=O)c2ccc3c(c2)C(=O)N(Cc2cccnc2)C3=O)cc1	.	7.7%	17.8µM*	.	4.1%	11.1
Cc1ccc(Cl)cc1NC(=O)c1cc2ccccc2cc1O	.	?	?	.	3.6%	-99.6*
O=C(NC(=S)NCCc1ccccn1)c1ccco1	-14.5%	6.2%	20.2%	-14.6%	-5.6%	-27.7
Cc1cccc(NS(=O)(=O)c2ccc(C(=O)N3CCCC3)cc2)c1C	-15.6%	3.9%	-18.5%	-11.7%	3.2%	-10.5
CC(O)[C@H]1CN=C(N)N1CCc1cc(C(F)(F)F)cc(C(F)(F)F)c1 (stereo partly specified)	-20.1%	15.9%	-1.8%	-1.9%	2.5%	-5.1
Cc1ccc(NC(=O)CCn2cnc3onc(-c4ccc(F)cc4)c3c2=O)c(Br)c1	-8.9%	.	0.0%	0.4%	5.0%	0.2
COc1cc(CNCc2ccco2)ccc1OCc1ccccc1	-0.3%	11.2µM*	.	-7.4%	0.0%	-34.6
COc1ccc(N2C(=O)CC(Sc3n[nH]c(-c4ccccc4)n3)C2=O)cc1 (stereo unspecified)	-17.9%	-11.3%	-14.1%	-12.2%	0.316µM*	14.9
Cc1cccc(NC(=O)/C(C#N)=C/c2cn(CC(=O)NCc3ccco3)c3ccccc23)c1	-11.9%	?	-17.9%	3.0%	-3.6%	-63.1*
CCOc1cc(/C=C2/SC(=Nc3ccccc3)N(Cc3cccnc3)C2=O)ccc1OCC#N	-18.4%[1.46 µM]	?	?	-25.6%	4.8%	-60.2*
O=C(C1=C(O)C(=O)N(CCN2CCOCC2)C1c1cccc(F)c1)c1cc2ccccc2o1 (stereo unspecified)	.	15.9%	-18.4%	.	44.7µM*	7.4
CC(C)(C)c1ccc(Oc2nc3ccccn3c(=O)c2/C=C(\C#N)c2nc3ccccc3s2)cc1	-12.4%	.	-7.9%	-1.9%	3.16µM*	5.8
COc1cc(CN2CCC(C(=O)NCC(C)(C)CN(C)C)CC2)ccc1OCc1ccccc1	.	?	14.1%	.	3.8%	-93.9*
CCN1CCN(c2ccc([N+](=O)[O-])cc2C=C2C(=O)NC(=O)NC2=O)CC1	-18.0%	-4.6%	-7.0%	-3.2%	12.6µM*	-14.1
Cc1onc(-c2ccccc2)c1C(=O)NNC(=S)NC(=O)c1ccc(Cl)cc1Cl	-6.6%	-13.8%	-29.5%	-18.4%	-7.1%	-6.2
CC1CC(C(O)c2ccccn2)C(=O)C(C(O)c2ccccn2)C1 (stereo unspecified)	?	-3.8%	-0.2%	-2.5%	.	8.8
O=C1/C(=C/c2ccc(O)cc2)SC(=S)N1Cc1cccnc1	i	2.6%	-1.0%	0.8%	-10.3%	?
CCOc1ccc(OCCn2ccnc2)cc1	-10.9%	19.0%	-22.5%	-1.5%	-3.7%	7.6
SMILES	VACV mCherry inh	HCV inh	FMDV antiviral	Vaccinia Venus	Sm TGR block	HCMV inh
CCOC(=O)N/N=C\c1ccc(-c2cc(Cl)ccc2Cl)o1	-15.6%	-9.4%	-12.0%	-7.4%	.	?
Cc1cccc(N(C(=O)c2csnn2)C(C(=O)NC(C)(C)C)c2cccs2)c1 (stereo unspecified)	-17.9%	-10.3%	.	-19.2%	2.3%	8.5
Cc1ccc(S(=O)(=O)N2CCOCC2)cc1C(=O)O	.	14.8%	5.6%	.	0.1%	2.5
CCOC(=O)/C=C1\SCC(=O)N1CC(=O)Nc1ccccc1OC(F)F	.	-6.1%	-0.7%	.	0.2%	30.3
COc1ccc2c(C(=O)CN(C)C3CCCCC3)c[nH]c2c1	.	-0.5%	-12.4%	-3.5%	35.5µM*	32.5
O=Cc1ccccc1OCCN1CCCC1=O	.	11.7%	-11.2%	.	0.8%	-62.6*
Cc1ccc(CNC(=O)CS(=O)Cc2nc(-c3cccs3)oc2C)cc1 (stereo unspecified)	14.2%	-14.6%	5.2%	-6.9%	25.1µM*	15.5
CCOc1ccc(S(=O)(=O)NCCC(=O)N(C)Cc2ccc(C)o2)cc1	-18.5%	-10.1%	22.5%	-10.4%	3.5%	-34.0
COc1cccc(C(C)(O)c2nc(/C=C/c3ccccc3)cs2)c1 (stereo unspecified)	-12.3%	.	?	-3.9%	.	?
COc1cc2nc(N3CCN(C)CC3)nc(NC3CC3)c2cc1OC	-23.2%	.	.	-13.4%	.	.
COc1ccc(S(=O)(=O)NCC2CCCN(Cc3ccc(C)o3)C2)cc1 (stereo unspecified)	-7.4%	1.6%	4.1%	-5.9%	35.5µM*	-17.3
CC(=O)C[C@@H](O)CC(=O)[C@H]1OC(=O)CC/C=C\Cc2ccccc21	i	11.8%	-12.3%	4.0%	-4.2%	-14.4
COc1ccnc(N2CCN(c3cccc(C(F)(F)F)c3)CC2)c1C#N	-17.2%	19.1%	.	-8.7%	6.5%	6.0
NC1=NC(c2ccc(Br)cc2)n2c(nc3ccccc32)N1 (stereo unspecified)	-13.2%	9.1%	10.2%	-10.3%	2.5%	?
O=c1cc2c(nn1Cc1ccc(F)cc1)-c1ccccc1CC2	.	-18.5%	3.4%	.	17.9%	?
CCS(=O)(=O)c1ccc(C(=O)Nc2ccccc2OC)c(Cl)c1Cl	i	10.0%	-22.8%	-7.9%	5.7%	-13.0
FC(F)(F)c1cc(-c2ccccc2)nc(NCC2CCCO2)n1 (stereo unspecified)	.	?	0.0%	.	9.2%	30.4
CCn1c(SCC(=O)N/N=C/c2ccc(C)o2)nnc1-c1ccc(C)cc1	i	0.8%	0.0%	-17.2%	-28.8%	-33.4
